A selection: hits, their analogues and other compounds. The true share with any hit is near 4.8%.
HEK293 cAMP cs: raises cAMP in parental HEK293 cells, TSHR agonist counter-screen; 2.5% of 73,000 active; Potency, µM (top dose mostly 57.1 µM), inactives show top-dose activation, hits mostly activators; parental HEK293 CNG cAMP sensor, membrane potential fluorescence; note: % of control where 0% means no effect; nearly all actives have a fitted effect of over 55% in size
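Counterscreen for endogenous-receptor signalling: CNG-channel HEK 293 cells report cAMP rise by membrane depolarization. After 60 min dye equilibration with 100 uM RO 20-1724, compounds incubated 30 min before bottom-read fluorescence at 590 nm.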
Casp7 inh: caspase-7 (human) inhibition, allosteric or competitive; P55210; recombinant caspase-7, Ac-DEVD-AFC fluorescence rate; Potency, µM (titrated, usually from 57.5 µM), for inactives: top-dose activity change, negative = inhibition, actives largely listed as inhibitors; 0.02% of 75,000 active; active = well fitted inhibition curve with a large enough effect in the main read-out, with a control signal flat, not every such curve was filed as active; inconclusive = small, poorly fitted or top-dose-only effect, or a change in a side signal; note: % of control where 0% means no effect
Casp1 inh: blocks human caspase-1 allosterically or competitively; P29466; Caspase-1 enzyme, Ac-WEHD-AFC fluorogenic rate; Potency, µM (titrated, usually from 57.5 µM), inactives show top-dose activity change, negative = inhibition, hits mostly inhibitors; 0.03% of 75,000 active; AID 900;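 note: plate controls were vehicle for no effect and no substrate for full effect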
ERK AVP block: blocks ERK signaling stimulated by vasopressin; HEK293-V1b, vasopressin-stimulated pERK AlphaScreen; Potency, µM (highest dose often 57.5 µM), for inactives: top-dose activity, negative = inhibition, actives largely listed as inhibitors; 0.99% of 72,000 active; note: % is set by controls: 0 for no effect and ±100 for the full control effect; nearly all actives have a fitted effect of over 55% in size
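HEK293 cells stably expressing V1b receptor, preincubated 30 min at 37 °C with compound, then stimulated 5 min with 25 nM vasopressin. Phospho-ERK by AlphaScreen SureFire after 5 h RT; normalized to DMSO and vasopressin; AC50 by Hill fit.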
15-hLO inh: 15-hLO (ALOX15) enzyme inhibition; P16050; purified 15hLO-1, xylenol orange hydroperoxide absorbance; Potency, µM (series often up to 57.1 µM), inactives show top-dose activity change, negative = inhibition, most hits filed as inhibitors; 1.4% of 74,000 active; note: % is set by controls: 0 for no effect and ±100 for the full control effect; nearly all actives have a fitted effect of over 55% in size
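Purified human 15hLO-1 (40 nM) in 25 mM Hepes pH 7.5, 0.01% Triton X-100, preincubated 15 min RT with compound, then 50 uM arachidonic acid for 6 min. Hydroperoxide read by ferrous/xylenol orange, 30 min; 573/405 nm absorbance ratio gave progress.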
TSHR agonist: activates the human thyroid stimulating hormone receptor | P16473 | 0.48% of 73,000 active | Potency, µM (titrated, usually from 57.1 µM), inactives show at the top dose activation, most hits filed as activators | HEK293-CNG-TSHR cells (CNG channel as cAMP sensor), membrane potential dye, cAMP; active = well fitted activation curve with a large enough effect in the main read-out, with a control signal flat, not every such curve was filed as active; inconclusive = small, poorly fitted or top-dose-only effect, or a change in a side signal; inactive = no such curve, though single readings can be large or run the other way; % of control where 0% means no effect;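 note: the control signal comes from parental cells without the receptor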
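cAMP rise detected as CNG-channel membrane depolarization by fluorescent dye (emission 590 nm), 30 min after compound, following 60 min dye loading containing 100 uM RO 20-1724 at room temperature. Cells: TSHR/CNG HEK 293, with parental CNG HEK 293 as control.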
Numbers without * were called inactive; ? = inconclusive; · = no result given; ! = not confirmed by another sample; [ ] = dose if it differs, or a comment. Unless noted, calls come from the whole dose curve; as a rule, active = well fitted curve in the direction sought with a large enough effect; inconclusive = small, poorly fitted or top-dose-only effect, or another doubt; inactive = no such curve, though single readings can be large; an effect the other way counts as inactive or inconclusive. Potency is the fitted concentration of half-maximal effect.

SMILES	HEK293 cAMP cs	Casp7 inh	Casp1 inh	ERK AVP block	15-hLO inh	TSHR agonist
COc1cccc(N2CCN(Cc3ccc(Cl)cc3)CC2)c1	8%	-2%	-3%	-13%	9%	6%
O=c1[nH]c2ccccc2n1CCCN1CCC(n2c(=O)[nH]c3cc(Cl)ccc32)CC1	16µM*!	2%	2%	?	-18%	?
CCn1nc(-c2cccs2)nc2c(=O)n(C)c(=O)nc1-2	3.2µM*	?	0.79µM*	8%	-16%	?
O=S(=O)(O)/C(=C\c1ccccc1)c1ccccc1 (tested in a mixture with another compound)	21%[11.4 µM]	-3%[11.5 µM]	1%[11.5 µM]	3%[11.5 µM]	15%[11.4 µM]	12%[11.4 µM]
Cc1cccn2c(=O)c3c(nc12)N1CCC(Cc2ccccc2)CC1C1(C3)C(=O)N(C)C(=O)N(C)C1=O (stereo not given)	20µM*	-3%	-1%	36%	4%	?
Cc1cccc(-c2nc3ccccc3c(=O)n2-n2cccc2)c1	4µM*	-2%	-1%	?	-7%[11.4 µM]	?
Oc1ccc(Cl)cc1Cc1ccccc1	35%	-7%	-7%	34%	?	-9%
CN(C)CS/C(N)=N/[C@H](O)C(Cl)(Cl)Cl	-10%[11.4 µM]	0%[11.5 µM]	-3%[11.5 µM]	4%[11.5 µM]	-16%[11.4 µM]	0%[11.4 µM]
CC(C)[C@@H](Br)C(=O)NCC(=O)O	18%[11.4 µM]	0%[11.5 µM]	-9%[11.5 µM]	6%[11.5 µM]	10%[11.4 µM]	-9%[11.4 µM]
C#CCN[C@@H](C)Cc1ccccc1	5%	1%	3%	-15%	5%	·
CN1CC=C(c2c[nH]c3ccccc23)CC1	4%	-9%	-6%	1%	0.63µM*	-2%
Clc1ccc(CO[C@@H](Cn2ccnc2)c2ccc(Cl)cc2Cl)cc1	16µM*	-1%[25.7 µM]	-6%[25.7 µM]	-5%[25.7 µM]	36%[25.6 µM]	?
CSCC[C@@H](N)P(C)(=O)O	-3%[11.4 µM]	1%[11.5 µM]	1%[11.5 µM]	-10%[11.5 µM]	-1%[11.4 µM]	-3%[11.4 µM]
CCCn1c(C)c(C(=O)c2cccc3ccccc23)c2ccccc21	13µM*	-3%	-2%	35%	-28%[25.6 µM]	?
CCC(=NC(C)c1ccccc1)c1c(O)n(C)c(=O)n(C)c1=O (stereo not given)	?	-3%	-1%	-21%	3%	?
COC(=O)c1cn(CCOc2ccccc2)c2ccccc12	20µM*	-2%	-3%	13%	-3%	?
CC1CC[C@@]2(OC1)O[C@@H]1[C@@H](O)[C@H]3C4CC[C@H]5C[C@@H](O[C@@H]6O[C@H](CO)[C@H](O[C@@H]7O[C@H](CO)[C@@H](O)[C@H](O[C@@H]8OC[C@@H](O)[C@H](O)[C@H]8O)[C@H]7O[C@@H]7O[C@H](CO)[C@@H](O)[C@H](O[C@@H]8O[C@H](CO)[C@@H](O)[C@H](O)[C@H]8O)[C@H]7O)[C@H](O)[C@H]6O)[C@H](O)C[C@]5(C)C4CC[C@]3(C)[C@H]1[C@@H]2C (stereo not given in full)	·	1%	-4%	40µM*	-5%[25.6 µM]	·
O=C(O)c1ccccc1-c1c2cc(Br)c(=O)cc-2oc2[c]([Hg])c(O)c(Br)cc12	9%[25.6 µM]	?	·	16µM*!	0.25µM*	1%[25.6 µM]
O=C(OCC#CCSc1nnc(-c2ccccc2)o1)c1ccco1	?	3%	-4%	1%	25µM*	?
C[C@]1(C(=O)O)[C@@H]2CC[C@@H](O2)[C@@]1(C)C(=O)O	16%	-1%	2%	7.9µM*	13%	9%
N[C@]1(C(=O)O)CC[C@@H](C(=O)O)C1	-2%	·	·	·	·	·
CC1=C(O)C(=O)C=C2C1=CC=C1[C@]2(C)CC[C@@]2(C)C3C[C@](C)(C(=O)O)CC[C@@]3(C)CC[C@@]12C (stereo not given in full)	·	-16%	-3%	32µM*	4µM*	·
C[C@H](N[C@@H](C)CCc1ccccc1)[C@H](O)c1ccc(O)cc1	?	0%	2%	?	10%	?
COC[C@@H]1OC(=O)c2coc3c2[C@]1(C)C1=C(C3=O)[C@H]2CCC(=O)[C@]2(C)C[C@@H]1OC(C)=O	8%	·	·	·	·	4%
CO[C@@H]([CH2][Hg])CN1C(=O)c2ccccc2S1(=O)=O.Cn1c(=O)c2nc[nH]c2n(C)c1=O	9%[11.4 µM]	-3%[11.5 µM]	0%[11.5 µM]	11%[11.5 µM]	?	2%[11.4 µM]
SMILES	HEK293 cAMP cs	Casp7 inh	Casp1 inh	ERK AVP block	15-hLO inh	TSHR agonist
NC(=O)OCCSc1nnc(-c2cccc(C(N)=S)c2)o1	13%	-1%	-2%	-21%	6%	-5%
CC(=O)[O][Hg][c]1ccccc1	?	-4%	?	?	0.013µM*	?
CCN(CC)c1ncnc2c1ncn2[C@@H]1O[C@@H](COP(=O)(O)OP(=O)(O)C(Br)(Br)P(=O)(O)O)[C@H](O)[C@@H]1O	24%	1%	5%	9%	-9%	8%
C[C@H](CN(C)C)C(C#N)(c1ccccc1)c1ccccc1	-4%[11.4 µM]	0%[11.5 µM]	-1%[11.5 µM]	-25%[11.5 µM]	5%[11.4 µM]	1%[11.4 µM]
CC(C)=CCCC1(C)C=Cc2c(O)c3c(c(CC=C(C)C)c2O1)OC12C(=CC4CC1C(C)(C)OC2(C/C=C(/C)C(=O)O)C4O)C3=O (stereo not given)	·	-14%	-7%	5µM*	20µM*	·
O=S1OCC2C(CO1)C1(Cl)C(Cl)=C(Cl)C2(Cl)C1(Cl)Cl (stereo not given)	22%	-1%	-5%	7%	-6%	·
COc1cc2c(c(OC)c1OC)-c1ccc(OC)c(=O)cc1[C@H](NC(C)=O)CC2	3%	1%	-2%	0%	-6%[25.6 µM]	-3%
CC(C)NC[C@H](O)c1ccc(N)c(C#N)c1	0.005µM*	1%	-1%	?	-15%[25.6 µM]	?
Cc1cc2c(s1)NC(=O)CN=C2c1cccs1	24%	-2%	0%	-5%	6%	4%
c1coc(CNc2ncnc3nc[nH]c23)c1	5µM*!	2%	2%	-13%	33%	?
N#C/C(=C\c1ccc(O)c(O)c1)C(N)=S	?	-8%	-7%	16µM*!	4µM*	?
CN(C)c1ccc(Cc2ccc(N(C)C)cc2)cc1	-33%	-3%	-6%	?	2%	?
CCNC(=O)[C@@H]1O[C@@H](n2cnc3c(N)ncnc32)[C@@H](O)[C@H]1O	0.16µM*	3%	2%	-38%	4%	?
CC1=NN(c2ccc(S(=O)(=O)O)cc2C)C(=[OH+])[C@H]1N=Nc1cc(S(=O)(=O)O)ccc1C(=O)O.O.[Cr]	?	-1%[11.5 µM]	1%[11.5 µM]	-4%[11.5 µM]	9%[11.4 µM]	?
C[C@@H]1OC(OC2C(OC3CC[C@@]4(C)C5CC=C6C7CC(C)(C)CC[C@@]7(C(=O)O)CCC6(C)C5(C)CCC4[C@]3(C)CO)OCC(O)C2O)C(O)C(O)C1O (stereo not given in full)	·	-2%	-1%	?	-10%	·
NCCc1c[nH]c2ccc(OC(=O)C(=O)O)cc12	5%[11.4 µM]	1%[11.5 µM]	0%[11.5 µM]	1%[11.5 µM]	5%[11.4 µM]	0%[11.4 µM]
CN1[C@@H]2CC[C@H]1CC(OC(c1ccc(F)cc1)c1ccc(F)cc1)C2 (stereo not given in full)	32µM*	1%	-4%	-2%	-21%[25.6 µM]	?
O=C(Oc1ccc2ccc(OC(=O)N3CCOCC3)cc2c1)N1CCOCC1	?	-1%	-4%	2%	-12%	?
C(=C/c1ccccc1)/CN1CCN(CCOC(c2ccccc2)c2ccccc2)CC1	7%	-2%	-2%	?	6%[25.6 µM]	32µM*
